# From PubChem BioAssay AID2284347 (EPA ToxCast)
# Results filed as inconclusive are left out. Activity calls are given as the source filed them. How the source made its calls: active means hit-call score of the fitted dose curve at least 0.9, where 1 is the maximum; inconclusive means response in the unintended direction; inactive means score below 0.9.
# System: rainbow trout Peroxisome Proliferator-activated Receptor alpha (PPARa), gene 110490141
# Assay: ATG_rtPPARa_EcoTox2: Attagene TRANS-FACTORIAL EcoTox-2 HepG2 Assay for rainbow trout Peroxisome Proliferator-activated Receptor alpha (PPARa)
# Method: ATG_EcoTox2 is a cell-based, multiplexed assay created by modifying the existing Attagene TRANS-FACTORIAL system to include a panel of nuclear receptors from some or all the following species: human (Homo sapiens), african clawed frog (Xenopus laevis), rainbow trout (Oncorhynchus mykiss), japanese medaka (Oryzias latipes), and zebrafish (Danio rerio). The ECOTOX2-FACTORIAL format uses HepG2, a human liver cell line, with measurements taken at 24 hours after chemical dosing in a 24-well plate. ATG_rtPPARa_EcoTox2 is one of 29 assay components calculated in the ATG_EcoTox2 assay. It is designed to make measurements of mRNA induction, a form of inducible reporter, as detected with fluorescence intensity signals by Reverse transcription polymerase chain reaction (RT-PCR) and Capillary electrophoresis technology.The assay endpoint […] was analyzed in the positive analysis fitting direction relative to DMSO as the negative control and baseline of activity. Using a type of inducible reporter, measures of mRNA for gain-of-signal activity can be used to understand the reporter gene at the transcription factor-level as they relate to the gene PPARa. Furthermore, this assay endpoint can be referred to as a primary readout, because this assay has produced multiple assay endpoints where this one serves a reporter gene function. To generalize the intended target to other relatable targets, this assay endpoint is annotated to the nuclear receptor intended target family, where the subfamily is non-steroidal.
# Human liver HepG2 cells are transiently transfected with multiple reporter transcription units (MRTUs) in 6-well plates using FuGene 6 reagent (Roche; 3 ml FuGene/1 mg DNA). The MRTU constructs are regulated by a cis-regulating element (promoter). Each RTU expresses a GAL4-UAS that regulates the transcription of a nearby target reporter gene sequence. A major difference between the CIS and TRANS system is that in CIS activities of endogenous TFs are measured, whereas the TRANS assay evaluates changes in activities of exogenous, chimeric NR-Gal4 proteins. […] At the end of 24 hour incubation, total RNA was isolated using TriZol reagent (Invitrogen). The isolated RNA is then reverse-transcribed using oligo(dT) primer and Mo-MLV reverse transcriptase (Invitrogen) with DNAse I (Ambion) treatment for 30 min. The one-tenth of the produced cDNA was amplified by PCR using Taq DNA polymerase (Invitrogen) and two reporter sequence-specific primers. The PCR products were fluorescently labeled by primer extension with 6-arboxyfluorescein (6-FAM) 5'-labeled reporter sequence-specific primer (2 min at 95 C, 20 s at 68 C and 10 min at 72 C) and these products were digested with 5U of HpaI (New England Biolabs) for 2h at 37 C. The fragments were purified using Qiaquick PCR columns (Qiagen), analyzed on an ABI 3130xL genetic analyzer (Applied Biosystems) with peak positions identified by using a set of X-rhodamine (ROX)-labeled MapMarker1000 molecular weight standards (BioVentures). The raw capillary electrophoresis data was processed using Attagraph software (Attagene).
SMILES,outcome,AC50
CC(C)(Oc1ccc(Cl)cc1)C(=O)O,inactive,
C=C(c1ccc(C(=O)O)cc1)c1cc2c(cc1C)C(C)(C)CCC2(C)C,inactive,
Cc1ccc(C)c(OCCCC(C)(C)C(=O)O)c1,,10.4 µM (active)
CC(C)(Oc1ccc(CCNC(=O)c2ccc(Cl)cc2)cc1)C(=O)O,,41.3 µM (active)
C[C@]12C=CC(=O)C=C1CC[C@@H]1[C@@H]2C(=O)C[C@@]2(C)[C@H]1CC[C@]2(O)C(=O)CO,inactive,
CC(c1cc2ccccc2s1)N(O)C(N)=O (configuration not stated),inactive,
CN(CCOc1ccc(CC2SC(=O)NC2=O)cc1)c1ccccn1 (configuration not stated),,6.15 µM (active)
Cc1nc(-c2ccc(C(F)(F)F)cc2)sc1C(=O)NCc1ccc(OC(C)(C)C(=O)O)cc1,,0.0823 µM (active)
Cc1cccc(Nc2cc(Cl)nc(SCC(=O)O)n2)c1C,,25 µM (active)
CC(C)OC(=O)C(C)(C)Oc1ccc(C(=O)c2ccc(Cl)cc2)cc1,inactive,
CC(C)(Oc1ccc(C2CC2(Cl)Cl)cc1)C(=O)O (configuration not stated),,75.3 µM (active)
C[C@@H]1C[C@H]2[C@@H]3CCC4=CC(=O)C=C[C@]4(C)[C@@]3(F)[C@@H](O)C[C@]2(C)[C@@]1(O)C(=O)COP(=O)(O)O,inactive,
